From the supplement of paper PMC10849652
About 8,800 targets were measured; listed, in parts, are those with a hit and a random draw of the rest. About 0.5% of all pairs of compound and target were hits. A number with no mark means an inactive call.

compound: c1cn2cc(-c3ccc4cn[nH]c4c3)nc(Nc3ccc(N4CCOCC4)cc3)c2n1 [entospletinib]; assay: log2 fold change, soluble protein after heating vs DMSO (PISA); higher = thermal stabilisation; K562 lysate, 10 uM; active = over 0.2 and 3.5 SD of the protein, either way, in both replicates (recomputed)
Procedure, shortened: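 The values are log-two fold changes in thermal stability compared with solvent controls and come from duplicates. They were obtained by TMTpro 16plex LC-MS/MS, with channel sums equalised, on the supernatant after 21,000xg for 90 min. That supernatant came from crude K562 extract at 1 mg/mL protein treated with 10 μM compound for 30 min, heated for 3 min across 48°C-58°C, pooled and brought to 0.5% NP-40 at 4°C.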

UniProt P78347, sequence (P78347 whole entry, looked up): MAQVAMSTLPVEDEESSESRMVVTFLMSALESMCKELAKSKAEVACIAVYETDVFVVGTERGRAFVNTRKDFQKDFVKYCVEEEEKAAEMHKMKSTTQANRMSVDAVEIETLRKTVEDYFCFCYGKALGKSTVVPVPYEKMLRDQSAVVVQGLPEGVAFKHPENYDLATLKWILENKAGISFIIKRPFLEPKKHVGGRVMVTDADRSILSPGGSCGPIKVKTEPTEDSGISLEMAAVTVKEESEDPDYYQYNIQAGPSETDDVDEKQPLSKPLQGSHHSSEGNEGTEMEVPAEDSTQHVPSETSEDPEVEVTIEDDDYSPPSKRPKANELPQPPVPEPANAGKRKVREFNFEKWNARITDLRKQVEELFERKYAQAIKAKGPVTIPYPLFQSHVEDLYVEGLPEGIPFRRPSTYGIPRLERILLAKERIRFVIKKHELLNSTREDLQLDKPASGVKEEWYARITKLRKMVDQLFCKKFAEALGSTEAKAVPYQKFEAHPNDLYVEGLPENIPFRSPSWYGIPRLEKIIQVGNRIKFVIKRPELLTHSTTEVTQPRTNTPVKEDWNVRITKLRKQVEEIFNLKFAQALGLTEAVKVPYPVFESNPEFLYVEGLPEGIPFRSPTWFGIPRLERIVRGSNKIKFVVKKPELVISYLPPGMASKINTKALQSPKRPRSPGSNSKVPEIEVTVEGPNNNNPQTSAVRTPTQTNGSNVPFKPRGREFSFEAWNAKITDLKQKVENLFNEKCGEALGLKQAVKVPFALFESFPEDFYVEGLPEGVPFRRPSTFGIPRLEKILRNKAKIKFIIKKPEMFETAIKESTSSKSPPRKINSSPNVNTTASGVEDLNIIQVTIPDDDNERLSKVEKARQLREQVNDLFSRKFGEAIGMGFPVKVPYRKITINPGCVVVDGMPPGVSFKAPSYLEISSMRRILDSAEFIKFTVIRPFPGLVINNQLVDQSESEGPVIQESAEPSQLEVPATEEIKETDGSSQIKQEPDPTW
UniProt O43824, sequence (O43824 whole entry, looked up): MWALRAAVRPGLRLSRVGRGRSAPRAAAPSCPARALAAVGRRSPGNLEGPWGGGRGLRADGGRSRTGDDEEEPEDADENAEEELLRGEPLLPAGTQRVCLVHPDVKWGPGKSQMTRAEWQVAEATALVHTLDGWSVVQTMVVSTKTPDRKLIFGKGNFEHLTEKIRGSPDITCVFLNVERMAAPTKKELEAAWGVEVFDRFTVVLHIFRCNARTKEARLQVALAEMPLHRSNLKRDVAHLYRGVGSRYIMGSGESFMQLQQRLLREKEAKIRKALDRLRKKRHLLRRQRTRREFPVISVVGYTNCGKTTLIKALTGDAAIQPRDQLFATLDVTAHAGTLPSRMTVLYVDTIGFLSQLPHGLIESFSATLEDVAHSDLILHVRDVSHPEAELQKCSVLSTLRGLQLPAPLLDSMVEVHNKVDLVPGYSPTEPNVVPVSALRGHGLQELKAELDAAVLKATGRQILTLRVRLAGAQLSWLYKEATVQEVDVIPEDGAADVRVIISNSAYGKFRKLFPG
UniProt P52655, sequence (P52655 whole entry, looked up): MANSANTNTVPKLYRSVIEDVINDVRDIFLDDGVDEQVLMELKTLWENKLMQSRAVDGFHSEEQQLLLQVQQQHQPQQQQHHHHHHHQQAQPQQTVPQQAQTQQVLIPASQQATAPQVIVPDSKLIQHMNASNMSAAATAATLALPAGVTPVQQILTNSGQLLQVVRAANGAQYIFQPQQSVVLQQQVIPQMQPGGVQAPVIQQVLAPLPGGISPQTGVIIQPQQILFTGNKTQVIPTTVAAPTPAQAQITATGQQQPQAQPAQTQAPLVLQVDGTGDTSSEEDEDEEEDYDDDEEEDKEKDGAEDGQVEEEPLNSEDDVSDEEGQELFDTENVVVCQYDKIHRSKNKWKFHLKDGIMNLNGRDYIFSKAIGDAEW
UniProt Q16836, sequence (Q16836 whole entry, looked up): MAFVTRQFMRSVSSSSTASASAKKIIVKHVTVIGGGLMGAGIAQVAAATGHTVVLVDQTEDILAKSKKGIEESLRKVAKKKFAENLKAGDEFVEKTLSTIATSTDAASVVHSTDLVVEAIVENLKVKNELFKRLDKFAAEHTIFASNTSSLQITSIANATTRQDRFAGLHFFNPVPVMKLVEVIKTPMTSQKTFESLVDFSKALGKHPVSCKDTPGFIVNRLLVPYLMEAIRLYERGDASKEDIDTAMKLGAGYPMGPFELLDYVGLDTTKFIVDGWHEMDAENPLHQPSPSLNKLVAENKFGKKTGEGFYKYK
UniProt Q9UKP3, sequence (Q9UKP3 whole entry, looked up): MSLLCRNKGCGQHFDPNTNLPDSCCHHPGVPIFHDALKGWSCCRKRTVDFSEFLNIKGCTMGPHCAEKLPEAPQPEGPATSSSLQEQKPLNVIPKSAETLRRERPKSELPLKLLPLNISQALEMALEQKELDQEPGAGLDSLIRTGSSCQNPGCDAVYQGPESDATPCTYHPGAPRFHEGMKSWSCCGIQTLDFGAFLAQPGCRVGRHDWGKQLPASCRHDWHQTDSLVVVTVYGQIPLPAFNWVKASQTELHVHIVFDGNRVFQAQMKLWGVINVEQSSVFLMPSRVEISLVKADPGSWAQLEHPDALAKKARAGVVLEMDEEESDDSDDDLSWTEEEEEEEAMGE
UniProt P28161, sequence (P28161 whole entry, looked up): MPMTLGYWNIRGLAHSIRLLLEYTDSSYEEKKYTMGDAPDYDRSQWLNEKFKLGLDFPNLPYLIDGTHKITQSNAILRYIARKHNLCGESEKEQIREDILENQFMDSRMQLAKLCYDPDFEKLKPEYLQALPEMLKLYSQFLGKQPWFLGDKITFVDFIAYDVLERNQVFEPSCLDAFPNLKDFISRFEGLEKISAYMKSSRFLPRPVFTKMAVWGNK
UniProt Q9HAV0, sequence (Q9HAV0 whole entry, looked up): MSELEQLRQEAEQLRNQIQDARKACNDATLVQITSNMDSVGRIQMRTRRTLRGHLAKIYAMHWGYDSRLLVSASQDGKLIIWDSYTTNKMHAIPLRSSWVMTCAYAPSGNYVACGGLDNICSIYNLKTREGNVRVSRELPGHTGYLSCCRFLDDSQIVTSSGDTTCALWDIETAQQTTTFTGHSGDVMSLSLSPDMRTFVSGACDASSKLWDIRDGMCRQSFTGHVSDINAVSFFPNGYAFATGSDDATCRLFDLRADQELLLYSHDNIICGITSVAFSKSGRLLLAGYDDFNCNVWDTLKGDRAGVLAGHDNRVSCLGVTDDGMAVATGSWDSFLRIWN
UniProt Q6ICG6, sequence (Q6ICG6 whole entry, looked up): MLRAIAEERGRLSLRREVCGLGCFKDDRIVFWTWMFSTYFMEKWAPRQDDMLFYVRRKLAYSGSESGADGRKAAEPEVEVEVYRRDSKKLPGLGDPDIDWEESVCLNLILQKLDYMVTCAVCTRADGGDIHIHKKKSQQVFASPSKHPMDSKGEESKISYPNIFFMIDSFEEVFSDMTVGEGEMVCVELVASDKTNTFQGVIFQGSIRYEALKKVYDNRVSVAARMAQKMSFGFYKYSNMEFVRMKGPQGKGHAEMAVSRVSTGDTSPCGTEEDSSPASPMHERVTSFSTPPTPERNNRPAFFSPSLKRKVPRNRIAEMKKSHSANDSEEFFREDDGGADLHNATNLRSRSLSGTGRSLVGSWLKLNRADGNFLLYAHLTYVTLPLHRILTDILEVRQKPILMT
UniProt Q9Y573, sequence (Q9Y573 whole entry, looked up): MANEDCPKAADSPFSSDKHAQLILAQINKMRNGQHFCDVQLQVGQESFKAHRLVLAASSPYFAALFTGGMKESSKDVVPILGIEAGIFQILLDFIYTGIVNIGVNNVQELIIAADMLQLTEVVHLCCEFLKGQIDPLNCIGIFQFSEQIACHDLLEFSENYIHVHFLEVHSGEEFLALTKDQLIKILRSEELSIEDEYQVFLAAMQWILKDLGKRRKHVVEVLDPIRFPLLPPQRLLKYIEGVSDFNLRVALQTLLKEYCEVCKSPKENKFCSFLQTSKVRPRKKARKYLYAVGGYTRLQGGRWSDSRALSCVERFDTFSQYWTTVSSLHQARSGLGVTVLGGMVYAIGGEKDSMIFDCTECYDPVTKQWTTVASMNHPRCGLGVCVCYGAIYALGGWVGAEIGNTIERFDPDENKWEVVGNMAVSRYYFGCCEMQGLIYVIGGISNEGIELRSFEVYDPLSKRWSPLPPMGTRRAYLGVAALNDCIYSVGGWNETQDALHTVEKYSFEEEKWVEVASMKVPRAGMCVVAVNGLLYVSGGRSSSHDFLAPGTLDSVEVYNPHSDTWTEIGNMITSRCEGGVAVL
UniProt Q9H4A6, sequence (Q9H4A6 whole entry, looked up): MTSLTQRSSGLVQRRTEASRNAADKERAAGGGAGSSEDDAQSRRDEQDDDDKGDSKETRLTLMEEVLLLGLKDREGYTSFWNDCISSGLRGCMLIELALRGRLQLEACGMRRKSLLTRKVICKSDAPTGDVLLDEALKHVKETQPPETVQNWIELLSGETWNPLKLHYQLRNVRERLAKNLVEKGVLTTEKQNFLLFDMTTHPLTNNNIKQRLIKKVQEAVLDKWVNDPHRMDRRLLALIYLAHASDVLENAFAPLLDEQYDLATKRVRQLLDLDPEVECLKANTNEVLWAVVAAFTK
UniProt P32780, sequence (P32780 whole entry, looked up): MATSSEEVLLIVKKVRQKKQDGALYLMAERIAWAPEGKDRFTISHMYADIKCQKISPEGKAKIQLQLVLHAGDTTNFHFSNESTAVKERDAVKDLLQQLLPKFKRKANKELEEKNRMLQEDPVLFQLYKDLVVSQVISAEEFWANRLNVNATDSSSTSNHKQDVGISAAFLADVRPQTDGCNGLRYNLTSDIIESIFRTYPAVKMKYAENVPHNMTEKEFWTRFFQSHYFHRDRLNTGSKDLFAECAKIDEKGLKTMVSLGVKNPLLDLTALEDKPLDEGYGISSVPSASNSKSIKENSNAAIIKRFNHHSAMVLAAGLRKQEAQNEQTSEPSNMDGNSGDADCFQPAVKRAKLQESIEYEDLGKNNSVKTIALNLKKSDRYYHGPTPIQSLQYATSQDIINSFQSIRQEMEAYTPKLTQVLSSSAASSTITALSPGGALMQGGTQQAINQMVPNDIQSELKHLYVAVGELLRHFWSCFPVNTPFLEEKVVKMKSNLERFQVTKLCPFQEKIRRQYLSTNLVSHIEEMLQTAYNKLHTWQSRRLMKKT

| Target | log2 fold change |
| --- | --- |
| HELQ (UniProt Q8TDG4) | -0.103 |
| HNRNPM (UniProt M0QZM1) | 0 |
| IMPDH2 (UniProt H0Y4R1) | -0.042 |
| KDM6A (UniProt O15550) | -0.02 |
| HYDIN (UniProt Q4G0P3) | -0.005 |
| GSTM2 (UniProt P28161) | 0.044 |
| GPA33 (UniProt Q99795) | 0.017 |
| HERC2 (UniProt O95714) | 0.014 |
| ITGB1BP2 (UniProt Q9UKP3) | 0.107 |
| HMGN5 (UniProt Q5JSK9) | -0.187 |
| KIAA0930 isoform 2 (UniProt Q6ICG6) | 0.062 |
| IPP (UniProt Q9Y573) | 0.074 |
| GNB4 (UniProt Q9HAV0) | 0.029 |
| HSPBAP1 (UniProt Q96EW2) | -0.125 |
| KDM1A (UniProt O60341) | 0.01 |
| HDAC2 (UniProt Q92769) | -0.005 |
| HADH isoform 2 (UniProt Q16836) | 0.022 |
| GOLPH3 (UniProt Q9H4A6) | 0.026 |
| HSPA8 (UniProt E9PN89) | -0.024 |
| GTF2I (UniProt P78347) | -0.017 |
| GTPBP6 (UniProt O43824) | 0.255 |
| KDM5C (UniProt P41229) | 0.003 |
| GTF2A1 (UniProt P52655) | 0.039 |
| GTF2H1 (UniProt P32780) | 0.035 |
